DAX1 inh-1 = inhibits human nuclear receptor DAX1. P51843. HEK293 Gal4-DAX1 luciferase reporter, luminescence. inhibition, % at 6.75 µM. 0.99% of 340,000 active. AID 504766;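 active = inhibition above the mean over all tested compounds plus 3 SD, cut at about 4.2% in these data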;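 also: 0% = DAX1-transfected cells with DMSO and 100% = empty-vector control cells with DMSO; inhibition shows as a rise in luminescence from relieved DAX1 repression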
Target sequence (P51843 207-470 limits assumed): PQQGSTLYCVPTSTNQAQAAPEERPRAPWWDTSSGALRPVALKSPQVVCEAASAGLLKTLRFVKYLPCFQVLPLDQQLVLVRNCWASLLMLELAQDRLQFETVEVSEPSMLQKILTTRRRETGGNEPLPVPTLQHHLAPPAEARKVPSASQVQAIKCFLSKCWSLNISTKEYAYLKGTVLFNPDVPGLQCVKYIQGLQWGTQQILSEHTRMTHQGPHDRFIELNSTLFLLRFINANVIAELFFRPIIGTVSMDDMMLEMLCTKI
hgDAF-12 ag = hgDAF-12 agonism, primary luciferase screen | HEK293 GAL4-hgDAF12 UAS-luciferase reporter, agonist luminescence; normalized to butyrate control | activation, % at 6.8 µM | 1.8% of 370,000 active | AID 687014;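 active = activation above a cutoff set at the mean of all screened compounds plus 3 SD, cut at about 10% in these data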;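 also: 0% = DMSO wells and 100% = sodium butyrate wells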
ssDAF12 agonist = activates DAF-12 receptor from parasite S. stercoralis; HEK293 ssDAF-12/GRIP1 lit1-tk-luc reporter, luminescence; % of 3 µM dafachronic acid response; 1% of 370,000 active; AID 652126; activation, % at 6.8 µM;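 active = activation above the mean over all tested compounds plus 3 SD, cut at about 0.9% in these data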;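 also: 0% = DMSO-only wells and 100% = 3 µM delta7-dafachronic acid wells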
hcDAF12 agonist = activates DAF-12 receptor from parasite H. contortus. HEK293 hcDAF-12 lit1-tk-luc reporter, luminescence; 0% DMSO, 100% Δ7-dafachronic acid. activation, % at 6.8 µM. 1.4% of 370,000 active. AID 652067;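 active = activation above the mean of all tested compounds plus 3 SD, cut at about 5.5% in these data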;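 also: 100% = response to 3 µM Δ7-dafachronic acid high control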
DAX1 inh-2 = DAX1 (NR0B1) inhibition, primary screen; HEK293T StAR-luciferase reporter, SF-1/DAX-1 repression relief; inhibition, % at 6.8 µM; 1.1% of 370,000 active; AID 652010;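 active = inhibition above the mean over all tested compounds plus 3 SD, cut at about 3.6% in these data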;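 also: 0% = DAX-1 cells with DMSO and 100% = cells lacking DAX-1 with DMSO; higher inhibition means more luminescence from relief of DAX-1 repression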
LXRb hcDAF ctr = activates human LXR-beta, counter-screen for hcDAF-12 agonists; shares compounds with hcDAF12 agonist; HEK293 Gal4-LXR tk-luc reporter, luminescence, 24 h; normalized: DMSO 0%, positive control 100%; activation, % at 6.8 µM; 3,400 tested, under 10 active;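 active = mean percent activation of the reporter above a cutoff set as the average over tested compounds plus their standard deviation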
hcDAF12 ag = hcDAF-12 agonism, confirmation assay | shares compounds with hcDAF12 agonist | 61% of 3,400 active | activation, % at 6.8 µM | HEK293 hcDAF-12 lit1-tk-luc reporter, luminescence; % of Δ7-dafachronic acid response;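 active = mean activation across triplicate tests above the threshold derived from the earlier primary screen, cut at about 5.5% in these data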;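 also: 0% = DMSO only wells and 100% = 3 µM Δ7-dafachronic acid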
* hit, by the source's call. Compounds with a hit are over-represented: about 4.1% of the library has one in this group of screens.

Brc1ccccc1-c1nnc(SCc2nc3ccccc3s2)o1 was read as DAX1 inh-1 0.7, hgDAF-12 ag 10.7*, ssDAF12 agonist 2.5*, hcDAF12 agonist 12.4*, DAX1 inh-2 2.8, LXRb hcDAF ctr 0.9 and hcDAF12 ag 9.6*.
Screening COc1ccc(-c2nnc3c4ccccc4c(C)nn23)cc1 returned DAX1 inh-1 2.0, hgDAF-12 ag 6.9, ssDAF12 agonist 0.5, hcDAF12 agonist 6.7*, DAX1 inh-2 1.1, LXRb hcDAF ctr 0.3 and hcDAF12 ag 5.7*.
COC(=O)c1cn(CCOc2ccccc2)c2ccccc12 was read as DAX1 inh-1 1.2, hgDAF-12 ag 5.9, ssDAF12 agonist 1.3*, hcDAF12 agonist 6.7*, DAX1 inh-2 1.0, LXRb hcDAF ctr 0.2 and hcDAF12 ag 3.2.
For COc1ccc(C2Nc3ccccc3C(=O)N2Cc2ccco2)cc1COc1c(C)cc(NC(C)=O)cc1C (centres undefined) the results were hgDAF-12 ag -3.2, ssDAF12 agonist -1.3 and hcDAF12 agonist 0.2.
Screening CCCC[C@H]1C2CC(OC(=O)Nc3ccc(C(F)(F)F)cc3)C(C2)[C@H]2CCCCN21 (some centres undefined) returned hgDAF-12 ag 2.8, ssDAF12 agonist -1.3, hcDAF12 agonist -2.3 and DAX1 inh-2 -0.2.
Screening Clc1ccc(Nc2nc(-c3cccnc3)cs2)cc1 returned DAX1 inh-1 1.3, hgDAF-12 ag 11.8*, ssDAF12 agonist 1.9*, hcDAF12 agonist 9.3*, DAX1 inh-2 2.1, LXRb hcDAF ctr 0.6 and hcDAF12 ag 10.9*.
For Cc1cc2cc(OCc3ccccc3)ccc2n1C the results were DAX1 inh-1 3.8, hgDAF-12 ag 6.0, ssDAF12 agonist -0.4, hcDAF12 agonist 6.7*, DAX1 inh-2 1.5, LXRb hcDAF ctr 1.3 and hcDAF12 ag 3.6.
For Nc1[nH]c(C(=O)c2ccccc2)c(-c2ccccc2Cl)c1C(=O)NCCc1c[nH]c2ccccc12 the results were hgDAF-12 ag 0.4, ssDAF12 agonist -0.5, hcDAF12 agonist -1.8 and DAX1 inh-2 -0.7.
Screening Clc1cccc(CN2CCc3c([nH]c4ccccc34)C2)c1Cl returned DAX1 inh-1 1.2, hgDAF-12 ag 0.6, ssDAF12 agonist -0.6, hcDAF12 agonist 7.0*, DAX1 inh-2 -0.5, LXRb hcDAF ctr -0.2 and hcDAF12 ag -1.2.
O=C(COC(=O)/C=C/c1cccc(Cl)c1)Nc1ccc(N2CCOCC2)cc1 was read as DAX1 inh-1 1.0, hgDAF-12 ag 0.1, ssDAF12 agonist -0.9, hcDAF12 agonist -0.3 and DAX1 inh-2 -0.8.
For O=C(Nc1ccccc1C(=O)N/N=C/c1ccccc1)c1ccco1 the results were DAX1 inh-1 -1.2, hgDAF-12 ag 4.2, ssDAF12 agonist 0.7, hcDAF12 agonist 2.6 and DAX1 inh-2 0.3.
Screening O=C(N/N=C/c1c[nH]c2ccccc12)c1ccc(Br)cc1 returned DAX1 inh-1 -1.2, hgDAF-12 ag 2.9, ssDAF12 agonist 1.1*, hcDAF12 agonist 7.3*, DAX1 inh-2 0.2, LXRb hcDAF ctr 0.2 and hcDAF12 ag 5.0.
Screening O=C(Nc1nc(-c2ccc3c(c2)OCO3)cs1)C1COc2ccccc2O1 (centres undefined) returned DAX1 inh-1 1.1, hgDAF-12 ag -1.3, ssDAF12 agonist -1.1, hcDAF12 agonist 1.6 and DAX1 inh-2 -0.2.
Screening COc1ccc(CN=C2NN=C(c3ccc(Cl)cc3)CS2)cc1 returned DAX1 inh-1 -0.8, hgDAF-12 ag 1.2, ssDAF12 agonist -1.2, hcDAF12 agonist 1.5 and DAX1 inh-2 0.1.
COc1ccc2c(c1OC)C(=O)N1C(C(=O)O)Cc3c([nH]c4ccccc34)C21 (centres undefined) was read as DAX1 inh-1 1.9, hgDAF-12 ag 2.5, ssDAF12 agonist 0.5, hcDAF12 agonist 8.8*, DAX1 inh-2 1.0, LXRb hcDAF ctr -0.3 and hcDAF12 ag 2.8.
For O=C1N=c2ccc(Br)cc2=C1c1sc(=S)n(NS(=O)(=O)c2ccccc2)c1O the results were DAX1 inh-1 -0.2, hgDAF-12 ag 0.8, ssDAF12 agonist 0.1, hcDAF12 agonist 6.6*, DAX1 inh-2 0.9, LXRb hcDAF ctr -0.2 and hcDAF12 ag 2.9.

Assay outcomes as filed in PubChem.
